The source of these data is PubChem BioAssay (NCATS).

Inconclusive results are not listed. A number with no mark means an inactive call. The source made the active and inactive calls. The call rests on the fitted dose curve; in most records, active means well fitted curve in the direction sought with a large enough effect; inconclusive means small, poorly fitted or top-dose-only effect, or another doubt; inactive means no such curve, though single readings can be large; an effect the other way counts as inactive or inconclusive.
Potency means the concentration at half of the fitted maximal effect.

A short description of one assay: qHTS of pediatric cancer cell lines to identify multiple opportunities for drug repurposing: Primary screen for Rh18 cells (AID 1347102). Further: nearly all actives have a fitted effect of over 65% in size. On activity change, negative = cytotoxic: on the % scale 0 is the no-effect control and ±100 the full control effect. Conditions: Rh18 rhabdomyosarcoma viability, CellTiter-Glo luminescence, 48 h; series mostly up to 46 µM; activity change, negative = cytotoxic: at the top concentration. The essentials: (§1)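 Cells (500-1,000/well) rested 5 h, then received compounds for 48 h; metabolically active cells were measured by CellTiter-Glo luminescence. Final concentrations spanned up to 46 µM (MIPE, 11-point) or 0.59 nM-46 µM (NPC, 8-point) in primary screens, 11-point in follow-ups.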
As for `CCc1cc(-c2n[nH]c(C)c2-c2ccc3c(c2)OCCO3)c(O)cc1O`, the Potency was 6.62 µM (active).

As to `Cc1ccc(C(=O)N(CCCN)[C@@H](c2oc3cc(Cl)ccc3c(=O)c2Cc2ccccc2)C(C)C)cc1`, the Potency was 26.4 µM (active).

Consider `CN(C)S(=O)(=O)c1ccc2c(c1)C(=Cc1cc3c([nH]1)CCCC3)C(=O)N2`, for which the “activity change, negative = cytotoxic” value is -4.81%.

In the case of `CC(C)n1c(C=C[C@H](O)C[C@H](O)CC(=O)O)c(-c2ccc(F)cc2)c2ccccc21`, the Potency is 5.9 µM (active).

In the case of `Nc1ccn([C@@H]2O[C@H](CO)[C@@H](O)[C@H]2O)c(=O)n1`, the “activity change, negative = cytotoxic” value was -12.5%.

In the case of `CC1(C)CC(=O)c2c(C(F)(F)F)nn(-c3ccc(C(N)=O)c(NC4CCC(O)CC4)c3)c2C1` (configuration not stated), the Potency is 0.264 µM (active).

For `CN1CCN(c2cccc(Nc3nc4c(-c5ccc(S(C)(=O)=O)cc5)cccn4n3)c2)CC1`, the Potency is 18.7 µM (active).

With `Cc1csc(-c2nnc(Nc3ccc(Oc4ncccc4-c4ccnc(N)n4)cc3)c3ccccc23)c1`, the “activity change, negative = cytotoxic” value is -6.97%.

Regarding `OCCn1cc(-c2ccc3c(c2)CCC3=NO)c(-c2ccncc2)n1`, the “activity change, negative = cytotoxic” value is 16.1%.

For the compound `COc1cc2c(cc1OC)CC(=O)N(CCCN(C)C[C@H]1Cc3cc(OC)c(OC)cc31)CC2`, the “activity change, negative = cytotoxic” value was -8.99%.

Take `CC1=C[C@@H]2[C@@H]([C@@H](O)C[C@@]3(C)[C@H]2C[C@@H](C)[C@]3(O)C(=O)CO)[C@@]2(C)Cc3cnn(-c4ccccc4)c3C=C12`: the “activity change, negative = cytotoxic” value is -17%.

As to `CCC(c1ccc(O)cc1)C(CC)c1ccc(O)cc1` (configuration not stated), the “activity change, negative = cytotoxic” value was -6.83%.

On to `CN(C)CCCNC(=O)c1ccc(-c2cc(O)c3ncccc3c2)cc1`, for which the “activity change, negative = cytotoxic” value was 6.54%.

`Cc1ccc2c(c1)c1c(n2CCc2ccc(C)nc2)CCN(C)C1`: the “activity change, negative = cytotoxic” value is -13.5%.

For the compound `CC(O)=C(C#N)C(=O)Nc1ccc(C(F)(F)F)cc1`, the “activity change, negative = cytotoxic” value is -4.26%.

Turning to `COc1ccc2c(c1)CC[C@H]1[C@@H]2CC[C@]2(C)[C@@H](NCCCCCCN3C(=O)C=CC3=O)CC[C@H]12`, the “activity change, negative = cytotoxic” value is -7.73%.

Regarding `COc1ccc(Cn2ccc3ccc(C(=O)NO)cc32)cc1`, the “activity change, negative = cytotoxic” value is -15.2%.

Regarding `C[C@@]1(c2cc(-c3cncnc3)c(F)cc2F)CCSC(N)=N1`, the “activity change, negative = cytotoxic” value is -14.2%.

A further assay in a line: qHTS of pediatric cancer cell lines to identify multiple opportunities for drug repurposing: Primary screen for OHS-50 cells (AID 1347103). Further: nearly all actives have a fitted effect of over 40% in size.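 On activity change, negative = cytotoxic: plate controls were DMSO neutral control for no effect and bortezomib positive control for full effect.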 The note with it: OHS-50 osteosarcoma viability, CellTiter-Glo luminescence, 48 h; series mostly up to 57.3 µM; activity change, negative = cytotoxic: at the top concentration. The essentials:
as §1
Regarding `CCc1cc(-c2n[nH]c(C)c2-c2ccc3c(c2)OCCO3)c(O)cc1O`, the Potency is 9.68 µM (active).

For the compound `CCC(C)SSc1ncc[nH]1` (configuration not stated), the Potency is 15.3 µM (active).

As for `CC(C)n1c(C=C[C@H](O)C[C@H](O)CC(=O)O)c(-c2ccc(F)cc2)c2ccccc21`, the Potency was 4.32 µM (active).

For the compound `CC1(C)CC(=O)c2c(C(F)(F)F)nn(-c3ccc(C(N)=O)c(NC4CCC(O)CC4)c3)c2C1` (configuration not stated), the Potency is 0.306 µM (active).

As for `CN1CCN(c2cccc(Nc3nc4c(-c5ccc(S(C)(=O)=O)cc5)cccn4n3)c2)CC1`, the Potency was 7.69 µM (active).

Consider `O=C(Nc1cccc(Cl)c1)Nc1ncc(CCNc2ncnc3ccsc23)s1`, for which the Potency is 7.69 µM (active).

`C[C@H]1COC2=C1C(=O)C(=O)c1c2ccc2c1CCCC2(C)C`: the “activity change, negative = cytotoxic” value was 7.79%.

With `CC[C@H](NC(=O)[C@H](C)NC)C(=O)N1C[C@@H](O)C[C@H]1Cc1c(-c2[nH]c3cc(F)ccc3c2C[C@H]2C[C@H](O)CN2C(=O)[C@H](CC)NC(=O)[C@H](C)NC)[nH]c2cc(F)ccc12`, the Potency was 0.432 µM (active).

For the compound `CCC(c1ccc(O)cc1)C(CC)c1ccc(O)cc1` (configuration not stated), the Potency was 27.3 µM (active).

On to `O=C(c1ccc(C=Cc2n[nH]c3ccccc23)cc1)N1CCNCC1`, for which the Potency is 2.17 µM (active).

In the case of `CCn1c(-c2nonc2N)nc2cncc(CNC3CCNCC3)c21`, the “activity change, negative = cytotoxic” value was 12.2%.

Regarding `Clc1ccc(COC(Cn2ccnc2)c2ccc(Cl)cc2Cl)c(Cl)c1` (configuration not stated), the Potency was 19.3 µM (active).

In the case of `Cc1ccc(NC(=O)c2ccc(CN3CCN(C)CC3)cc2)cc1Nc1nc(-c2cccnc2)cs1`, the Potency is 21.7 µM (active).

With `Cc1ccc(S(=O)(=O)Nc2nc3ccccc3nc2Nc2ccc3nsnc3c2)cc1`, the Potency was 0.0421 µM (active).

For `C[C@@]1(c2cc(-c3cncnc3)c(F)cc2F)CCSC(N)=N1`, the Potency is 2.73 µM (active).

The next assay can be described thus: qHTS of pediatric cancer cell lines to identify multiple opportunities for drug repurposing: Primary screen for RD cells (AID 1347104). Further: nearly all actives have a fitted effect of over 55% in size.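 On activity change, negative = cytotoxic: plate controls were DMSO for no effect and bortezomib for full effect.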 Conditions: RD rhabdomyosarcoma viability, CellTiter-Glo luminescence, 48 h; series mostly up to 46 µM; activity change, negative = cytotoxic: at the top concentration. The essentials: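 500-1,000 cells/well; 5 h pre-incubation 37 °C/5% CO2; compound pinned; 48 h; CellTiter-Glo, 15 min RT; luminescence. MIPE 11-pt from 0.78 nM, NPC 8-pt from 0.59 nM final. Bortezomib 2.3 µM final as positive control.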
Regarding `c1ccc(-c2oc3ncnc(NC[C@@H]4CCCO4)c3c2-c2ccccc2)cc1`, the Potency was 29.6 µM (active).

In the case of `Nc1ccn([C@@H]2O[C@H](CO)[C@@H](O)[C@H]2O)c(=O)n1`, the “activity change, negative = cytotoxic” value was -14.5%.

As for `CNc1nc(-c2ccc3c(N)n[nH]c3c2)cc(N2C[C@@H](C(=O)NC3CCCCC3)CC[C@@H]2C)n1`, the Potency is 20.9 µM (active).

As for `COC(=O)N1CCN(Cc2cccc(NC(=O)Nc3ccc(C)nc3)c2F)CC1`, the “activity change, negative = cytotoxic” value is -13.9%.

In the case of `Cc1ccc2c(c1)c1c(n2CCc2ccc(C)nc2)CCN(C)C1`, the “activity change, negative = cytotoxic” value was -10.1%.

Consider `CC(=O)Nc1cccc(-n2c(=O)n(C3CC3)c(=O)c3c(Nc4ccc(I)cc4F)n(C)c(=O)c(C)c32)c1`, for which the Potency was 0.0372 µM (active).

Regarding `Cc1ccc(NC(=O)c2ccc(CN3CCN(C)CC3)cc2)cc1Nc1nc(-c2cccnc2)cs1`, the Potency is 18.7 µM (active).

Consider `Cc1ccc(S(=O)(=O)Nc2nc3ccccc3nc2Nc2ccc3nsnc3c2)cc1`, for which the Potency is 0.0512 µM (active).

Take `COc1ccc2c(c1)CC[C@H]1[C@@H]2CC[C@]2(C)[C@@H](NCCCCCCN3C(=O)C=CC3=O)CC[C@H]12`: the “activity change, negative = cytotoxic” value was -11.5%.
